Inconclusive results are not listed. Active and inactive are the calls of the source.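 The calls were made as follows, unless noted: active = GFP signal, as percent of the solvent control, above the screen mean plus 3 SD, about 149; inconclusive = no reading because the compound's own fluorescence upset strain identification; inactive = the rest.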
Key:
[1] = yeast TOR pathway RPL19A-GFP modulators, primary screen, cell-based, S. cerevisiae, multiplex flow cytometry (AID 1862; in the data active = percent of DMSO control GFP below about 86%;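 also: lower values mimic rapamycin by blocking the RPL19A rise seen in DMSO cells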); details: S. cerevisiae RPL19A-GFP strain, flow cytometry fluorescence, 3 h; at 10 µM; stronger effect = lower value
[2] = modulators of MEP2-GFP levels in yeast, primary screen, S. cerevisiae, multiplex flow cytometry (AID 1867;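 active = GFP response, as percent of the DMSO control, above the screen-wide mean plus 3 SD, about 139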;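 also: median GFP channel fluorescence of barcode-gated MEP2-GFP cells measured by flow cytometry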); details: S. cerevisiae MEP2-GFP strain, 3 h, at 10 µM, stronger effect = higher value, 100% means same as DMSO wells
[3] = modulators of CIT2-GFP expression in yeast, primary screen, S. cerevisiae, GFP fusion, multiplex flow cytometry (AID 1870;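 active = percent response above a set limit, the screen-wide mean plus 3 SD, cut at about 130% in these data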;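 also: barcoded CIT2-GFP strain pooled with four other GFP strains with rapamycin as positive control; median GFP fluorescence per well over plate mean of DMSO wells so 100% = DMSO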); details: 3 h, at 10 µM, stronger effect = higher value
[4] = modulators of LAP4-GFP expression in yeast, primary screen, S. cerevisiae, multiplex flow cytometry (AID 1873); details: 3 h, at 10 µM, stronger effect = higher value
[5] = modulators of AGP1-GFP expression in yeast TOR pathway, primary screen, cell-based, multiplex flow cytometry, S. cerevisiae (AID 1887;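 active = GFP signal above the screen-wide mean plus 3 SD, that is over about 124.5% of the solvent control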;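 also: AGP1-GFP fusion strain of S. cerevisiae within a five-strain barcoded multiplex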); details: 3 h, at 10 µM, stronger effect = higher value
[6] = inhibitors of CD8+ T cell-vesicle binding, pilot screen, LFA-1/ICAM-1 modulator project, MLPCN validation set, flow cytometry (AID 2523;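 active = response below a set limit, under 55% cells CD8-positive and vesicle-bound, and CD8 cells' 90th-percentile brightness under 279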;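 as to vesicle binding response: mean PE anti-B7-1 fluorescence of CD8+ cells relative to row control; 100% = QL9-loaded vesicles with DMSO vehicle in the same plate row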); details: 2C mouse CD8+ T cells, at 7 µM, stronger effect = lower value; double positive events: measured here: CD8+/vesicle+ event percentage
[7] = target: Integrin beta-1 (Homo sapiens) + Integrin alpha-4 (Homo sapiens) (UniProt P13612+P05556); experiment: inhibition of HUTS-21 binding to VLA-4, pilot screen, VLA-4 allosteric modulator project, U937 cells, HUTS-21 mAb, flow cytometry, validation set (AID 2674;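 active = inhibition above 50%, about 3 SD of the validation set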;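 also: antibody binding induced by the VLA-4 ligand LDV present at three times its Kd; 0% = LDV ligand with antibody and no compound and 100% = antibody without LDV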); details: HUTS-21 LIBS mAb binding, at 6.7 µM, stronger effect = higher value, binding induced by LDV ligand
Chain of Integrin beta-1 (Homo sapiens) + Integrin alpha-4 (Homo sapiens) (P05556 whole entry, looked up): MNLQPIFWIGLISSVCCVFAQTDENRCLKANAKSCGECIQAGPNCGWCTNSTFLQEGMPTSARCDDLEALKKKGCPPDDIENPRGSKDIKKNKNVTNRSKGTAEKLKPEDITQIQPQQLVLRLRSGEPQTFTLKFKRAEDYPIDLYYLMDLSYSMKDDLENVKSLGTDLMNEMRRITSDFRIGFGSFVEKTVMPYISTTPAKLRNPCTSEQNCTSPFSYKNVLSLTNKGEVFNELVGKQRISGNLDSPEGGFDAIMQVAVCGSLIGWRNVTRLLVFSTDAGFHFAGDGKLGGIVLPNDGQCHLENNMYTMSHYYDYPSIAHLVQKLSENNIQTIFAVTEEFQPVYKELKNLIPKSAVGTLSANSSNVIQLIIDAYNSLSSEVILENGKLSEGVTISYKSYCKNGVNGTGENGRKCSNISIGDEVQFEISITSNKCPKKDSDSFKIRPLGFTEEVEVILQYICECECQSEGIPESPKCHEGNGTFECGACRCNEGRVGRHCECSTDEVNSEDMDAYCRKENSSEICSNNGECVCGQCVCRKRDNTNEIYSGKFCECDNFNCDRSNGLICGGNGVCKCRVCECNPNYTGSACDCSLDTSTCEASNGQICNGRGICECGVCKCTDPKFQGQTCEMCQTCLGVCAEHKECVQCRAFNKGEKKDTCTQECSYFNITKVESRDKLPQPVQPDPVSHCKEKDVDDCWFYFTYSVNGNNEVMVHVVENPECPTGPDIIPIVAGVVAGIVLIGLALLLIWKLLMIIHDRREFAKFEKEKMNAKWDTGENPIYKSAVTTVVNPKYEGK
Chain of Integrin beta-1 (Homo sapiens) + Integrin alpha-4 (Homo sapiens) (P13612 whole entry, looked up): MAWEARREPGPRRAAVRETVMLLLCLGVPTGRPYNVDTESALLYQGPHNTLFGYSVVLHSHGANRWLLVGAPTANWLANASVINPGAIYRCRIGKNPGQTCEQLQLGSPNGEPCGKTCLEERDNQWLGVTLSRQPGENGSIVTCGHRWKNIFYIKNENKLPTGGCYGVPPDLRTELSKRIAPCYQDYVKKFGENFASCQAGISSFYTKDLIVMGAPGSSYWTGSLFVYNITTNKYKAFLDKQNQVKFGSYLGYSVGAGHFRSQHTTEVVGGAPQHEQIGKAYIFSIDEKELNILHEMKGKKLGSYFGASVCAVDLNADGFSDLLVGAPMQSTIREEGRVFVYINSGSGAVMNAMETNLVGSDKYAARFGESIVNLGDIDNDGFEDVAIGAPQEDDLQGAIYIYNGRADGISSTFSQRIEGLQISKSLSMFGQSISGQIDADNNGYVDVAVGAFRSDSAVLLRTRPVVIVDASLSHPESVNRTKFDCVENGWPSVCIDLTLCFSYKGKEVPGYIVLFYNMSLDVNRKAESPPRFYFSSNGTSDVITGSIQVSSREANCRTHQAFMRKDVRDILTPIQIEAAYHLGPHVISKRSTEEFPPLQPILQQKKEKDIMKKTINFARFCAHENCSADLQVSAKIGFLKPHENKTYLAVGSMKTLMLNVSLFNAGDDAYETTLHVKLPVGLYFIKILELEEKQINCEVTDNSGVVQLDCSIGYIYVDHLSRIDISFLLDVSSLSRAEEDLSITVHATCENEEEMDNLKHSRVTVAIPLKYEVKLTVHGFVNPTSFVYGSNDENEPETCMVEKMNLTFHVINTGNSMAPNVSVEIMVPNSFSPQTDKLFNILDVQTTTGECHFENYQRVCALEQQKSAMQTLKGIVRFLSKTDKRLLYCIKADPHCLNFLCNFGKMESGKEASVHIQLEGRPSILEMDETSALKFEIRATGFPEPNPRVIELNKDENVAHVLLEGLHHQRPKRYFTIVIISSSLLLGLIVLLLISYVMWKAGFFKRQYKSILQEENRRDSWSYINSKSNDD

[8] = superoxide lowering in aged yeast cells, pilot screen, validation compound set (AID 2706;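 active = superoxide response below 65% of plate, a cut near 3 SD across the whole screen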;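 also: yeast exposed to compound for one week at 30 degrees C before staining; 100% = mean of all compound wells on the same plate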); details: S. cerevisiae aging, superoxide DHE fluorescence; at 10 µM; stronger effect = lower value
[9] = target: Beta-adrenergic receptor kinase 1 (Homo sapiens) (UniProt P25098); experiment: GRK2 binders displacing RNA aptamer, biochemical, validation, human GRK2, bead flow cytometry (AID 488806;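 active = aptamer binding inhibition above 30%, about 3 SD of noise from non-fluorescent compounds; inactive = inhibition at or below 30%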); details: bead-bound GRK2, FAM-aptamer displacement, at 10 µM, stronger effect = higher value
Chain of Beta-adrenergic receptor kinase 1 (Homo sapiens) (P25098 whole entry, looked up): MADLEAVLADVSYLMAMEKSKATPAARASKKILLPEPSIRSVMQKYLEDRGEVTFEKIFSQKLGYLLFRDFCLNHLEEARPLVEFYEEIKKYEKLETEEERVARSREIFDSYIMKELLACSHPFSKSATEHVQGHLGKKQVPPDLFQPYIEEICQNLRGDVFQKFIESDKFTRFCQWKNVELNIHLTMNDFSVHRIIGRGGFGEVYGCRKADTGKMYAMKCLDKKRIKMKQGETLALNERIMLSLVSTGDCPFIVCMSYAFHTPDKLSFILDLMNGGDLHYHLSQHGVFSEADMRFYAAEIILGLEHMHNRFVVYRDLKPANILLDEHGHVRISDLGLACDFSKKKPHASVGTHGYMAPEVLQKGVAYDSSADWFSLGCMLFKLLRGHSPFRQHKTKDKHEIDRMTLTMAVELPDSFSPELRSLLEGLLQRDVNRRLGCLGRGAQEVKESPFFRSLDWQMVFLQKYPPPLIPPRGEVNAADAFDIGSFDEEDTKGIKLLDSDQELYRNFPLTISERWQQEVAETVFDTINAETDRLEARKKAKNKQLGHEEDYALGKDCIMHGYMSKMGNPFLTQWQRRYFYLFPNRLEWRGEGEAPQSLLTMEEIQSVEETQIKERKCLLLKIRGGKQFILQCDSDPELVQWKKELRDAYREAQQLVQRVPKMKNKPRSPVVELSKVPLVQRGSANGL

[10] = target: Beta-2 adrenergic receptor (Homo sapiens) (UniProt P07550); experiment: beta2AR agonists driving receptor internalization, pilot screen, cell-based, FAP fluorogen, flow cytometry, validation set (AID 504459;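 active = percent response above 42, roughly 3 SD of non-fluorescent test compounds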;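 also: agonist-driven loss of surface beta2AR via internalization measured by FAP dye flow cytometry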); details: Am2.2-beta2AR cells, FAP surface receptor flow cytometry; at 10 µM; stronger effect = higher value
Chain of Beta-2 adrenergic receptor (Homo sapiens) (P07550 whole entry, looked up): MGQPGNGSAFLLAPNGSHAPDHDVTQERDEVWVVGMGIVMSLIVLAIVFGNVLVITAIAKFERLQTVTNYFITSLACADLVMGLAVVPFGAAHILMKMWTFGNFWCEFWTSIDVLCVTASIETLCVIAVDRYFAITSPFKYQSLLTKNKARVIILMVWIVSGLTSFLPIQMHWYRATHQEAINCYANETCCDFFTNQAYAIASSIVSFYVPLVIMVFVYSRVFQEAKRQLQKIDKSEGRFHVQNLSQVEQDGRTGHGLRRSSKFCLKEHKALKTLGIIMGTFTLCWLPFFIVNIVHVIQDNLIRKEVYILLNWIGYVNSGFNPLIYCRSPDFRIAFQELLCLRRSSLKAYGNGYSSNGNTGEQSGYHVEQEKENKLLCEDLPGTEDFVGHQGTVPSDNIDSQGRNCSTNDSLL

[11] = target: AP-2 complex subunit beta (Homo sapiens) (UniProt P63010); experiment: inhibitors of arrestin peptide binding to AP2, pilot screen, biochemical, validation set, GST-AP2 beads, flow cytometry (AID 504541;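 active = inhibition above 54%, about 3 SD of non-fluorescent compounds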;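 also: AP2 carries R879A mutation and is captured from E. coli lysate; bead-bound FITC arrestin peptide fluorescence measuring arrestin peptide binding to AP2; 0% = DMSO wells and 100% = excess unlabeled arrestin peptide control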); details: FITC arrestin peptide, at 10 µM, stronger effect = higher value, AP2 beta2 appendage fragment, R879A mutant
Chain of AP-2 complex subunit beta (Homo sapiens) (P63010 whole entry, looked up, the tested form may be a part, one chain of several): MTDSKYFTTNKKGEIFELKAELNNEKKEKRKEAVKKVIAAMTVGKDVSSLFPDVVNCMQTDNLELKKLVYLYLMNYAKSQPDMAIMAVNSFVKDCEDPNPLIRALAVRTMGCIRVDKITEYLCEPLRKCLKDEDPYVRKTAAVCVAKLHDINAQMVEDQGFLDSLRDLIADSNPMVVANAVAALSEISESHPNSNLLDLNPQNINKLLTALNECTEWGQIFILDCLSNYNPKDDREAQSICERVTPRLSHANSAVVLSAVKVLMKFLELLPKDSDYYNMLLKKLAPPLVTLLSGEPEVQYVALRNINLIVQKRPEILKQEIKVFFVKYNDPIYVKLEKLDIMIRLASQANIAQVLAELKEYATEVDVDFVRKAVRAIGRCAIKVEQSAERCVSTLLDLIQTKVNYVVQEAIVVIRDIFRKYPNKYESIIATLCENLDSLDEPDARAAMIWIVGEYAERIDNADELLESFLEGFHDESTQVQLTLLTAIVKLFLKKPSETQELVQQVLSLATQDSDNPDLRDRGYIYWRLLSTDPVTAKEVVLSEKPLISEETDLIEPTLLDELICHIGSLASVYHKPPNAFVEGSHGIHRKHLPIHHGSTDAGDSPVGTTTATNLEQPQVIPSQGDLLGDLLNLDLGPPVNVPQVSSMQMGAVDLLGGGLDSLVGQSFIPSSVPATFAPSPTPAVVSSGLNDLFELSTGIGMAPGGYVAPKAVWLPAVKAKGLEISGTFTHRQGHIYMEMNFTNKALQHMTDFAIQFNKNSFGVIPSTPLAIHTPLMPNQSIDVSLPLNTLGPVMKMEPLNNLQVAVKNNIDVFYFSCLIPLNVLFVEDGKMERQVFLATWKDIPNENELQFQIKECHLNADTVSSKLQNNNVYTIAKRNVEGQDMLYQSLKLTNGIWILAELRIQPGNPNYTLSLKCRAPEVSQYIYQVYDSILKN

[12] = yeast V-ATPase proton transport modulators, S. cerevisiae, pHLuorin, HTS validation (AID 504600; in the data active = response above about 15%;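 also: plate controls were DMSO for no effect and reference compound for full effect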); details: S. cerevisiae pHLuorin cytosolic pH, at 10 µM, stronger effect = higher value
[13] = tested on: anti-desmoglein-3 scFv antibody binding to human DSG3; experiment: inhibitors of anti-DSG3 scFv binding to DSG3, pilot screen, biochemical, validation compound set, bead-based, flow cytometry (AID 588368;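 active = binding below the plate cutoff, the plate median minus 3 SD, with a reading above zero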;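 also: signal is the median channel fluorescence of bead-bound GFP antibody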); details: Protein G beads, DSG3-Fc, scFv-GFP binding, at 10 µM, stronger effect = lower value
[14] = inhibitors of fungal efflux pumps CDR1, CDR2, MDR1, pilot screen, validation compound set, multiplex, phenotypic (AID 588506;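 active = efflux inhibition above 0.42, the validation set average plus 4 SD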;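 also: Nile Red retained in cells so higher fluorescence means more efflux inhibition; 0 = negative control wells and 1 = enniatin B 25 µM full block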); details: S. cerevisiae pump-expressing triplex, Nile Red efflux flow cytometry; at 10 µM; stronger effect = higher value; the pumps come from Candida albicans
[15] = target: ATP-binding cassette sub-family B member 6 (Homo sapiens) (UniProt Q9NP58); experiment: ABCB6 transporter inhibitors, pilot screen, K562-ABCB6 cells, flow cytometry, validation set (AID 588550;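 active = inhibition above the screen-wide mean plus 3 SD, about 51%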;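 also: 0% = DMSO wells and 100% = benzethonium chloride 70 µM positive control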); details: K562-ABCB6 porphyrin accumulation, 1 h, at 10 µM, stronger effect = higher value
Chain of ATP-binding cassette sub-family B member 6 (Homo sapiens) (Q9NP58 whole entry, looked up): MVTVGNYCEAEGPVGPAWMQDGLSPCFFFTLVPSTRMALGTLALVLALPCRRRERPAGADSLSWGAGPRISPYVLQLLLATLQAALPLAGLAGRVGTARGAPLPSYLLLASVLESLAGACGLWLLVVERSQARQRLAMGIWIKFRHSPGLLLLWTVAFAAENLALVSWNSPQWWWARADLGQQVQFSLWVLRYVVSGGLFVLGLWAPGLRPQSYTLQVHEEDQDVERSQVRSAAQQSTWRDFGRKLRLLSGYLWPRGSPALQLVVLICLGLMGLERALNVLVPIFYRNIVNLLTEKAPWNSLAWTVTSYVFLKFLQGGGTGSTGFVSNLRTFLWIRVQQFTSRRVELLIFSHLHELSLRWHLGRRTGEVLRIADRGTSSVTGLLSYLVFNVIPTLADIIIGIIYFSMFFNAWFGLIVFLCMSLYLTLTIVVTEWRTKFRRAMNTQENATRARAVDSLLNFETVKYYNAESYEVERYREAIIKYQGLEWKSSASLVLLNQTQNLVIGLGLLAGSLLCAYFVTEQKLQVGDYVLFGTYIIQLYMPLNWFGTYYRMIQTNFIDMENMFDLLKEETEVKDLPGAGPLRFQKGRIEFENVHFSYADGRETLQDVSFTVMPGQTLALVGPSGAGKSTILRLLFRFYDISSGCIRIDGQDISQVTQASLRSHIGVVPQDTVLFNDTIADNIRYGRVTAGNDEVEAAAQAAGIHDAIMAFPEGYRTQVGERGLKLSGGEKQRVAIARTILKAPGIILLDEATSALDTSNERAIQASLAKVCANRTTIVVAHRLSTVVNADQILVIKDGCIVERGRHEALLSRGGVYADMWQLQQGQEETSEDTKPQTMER

[16] = promoters of myeloid differentiation in arrested cells, primary screen, cell-based, GFP/MAC1 double positive, flow cytometry, validation set (AID 588685;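 active = differentiation response of at least 50%, scaled between solvent and reference control, from cells with both markers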;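 also: compound exposure lasts four days before antibody staining and flow analysis; 0% = DMSO wells and 100% = 5 µM fulvestrant positive control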); details: ER-HoxA9 marrow cells, stronger effect = higher value, normalized: vehicle 0, fulvestrant 100

CCCc1cc(C(N)=S)ccn1
60.4%: double positive events [6]
inactive: percent of DMSO control GFP [1] 96.9% | GFP response vs DMSO [2] 99.6% | percent response of DMSO control [3] 101% | GFP response vs DMSO [4] 91.4% | GFP response, % of DMSO [5] 93.1% | vesicle binding response [6] 190% | inhibition [7] 0.94% | superoxide response (% of plate) [8] 97% | aptamer binding inhibition [9] 2% | response [10] -5.23% | inhibition [11] 7.42% | response [12] -1.93% | binding (% of control) [13] 97.6% | efflux inhibition (fraction of control) [14] -0.28 | inhibition [15] -25% | differentiation response [16] -18.4%

COc1c2ccoc2nc2c(OC)cccc12
inactive: percent of DMSO control GFP [1] 105% | GFP response vs DMSO [2] 101% | percent response of DMSO control [3] 95.8% | GFP response vs DMSO [4] 102% | GFP response, % of DMSO [5] 105% | vesicle binding response [6] 5040% | inhibition [7] 21.4% | superoxide response (% of plate) [8] 82.1% | aptamer binding inhibition [9] 5% | response [10] -6.43% | inhibition [11] -5.75% | response [12] 0.27% | binding (% of control) [13] 97.2% | efflux inhibition (fraction of control) [14] -0.13 | inhibition [15] 6% | differentiation response [16] -15.2%
64.2%: double positive events [6]

O=C(Cc1c[nH]c2ccccc12)OCCOC(=O)Cc1c[nH]c2ccccc12
60.9%: double positive events [6]
inactive: percent of DMSO control GFP [1] 104% | GFP response vs DMSO [2] 96.6% | percent response of DMSO control [3] 110% | GFP response vs DMSO [4] 100% | GFP response, % of DMSO [5] 101% | vesicle binding response [6] 111% | inhibition [7] -3.77% | superoxide response (% of plate) [8] 103% | aptamer binding inhibition [9] -1% | response [10] -3.51% | inhibition [11] -12.4% | response [12] 1.88% | binding (% of control) [13] 99.6% | efflux inhibition (fraction of control) [14] -0.12 | inhibition [15] -4% | differentiation response [16] -4.57%

CC(=O)CC(c1ccc([N+](=O)[O-])cc1)c1c(O)c2ccccc2oc1=O (stereo not given)
inactive: percent of DMSO control GFP [1] 107% | GFP response vs DMSO [2] 105% | percent response of DMSO control [3] 105% | GFP response vs DMSO [4] 118% | GFP response, % of DMSO [5] 114% | vesicle binding response [6] 115% | inhibition [7] -5.11% | superoxide response (% of plate) [8] 105% | aptamer binding inhibition [9] -1% | response [10] -6.11% | inhibition [11] 1.39% | response [12] 1.39% | binding (% of control) [13] 99% | efflux inhibition (fraction of control) [14] 0.4 | inhibition [15] 2% | differentiation response [16] -11.9%
60.4%: double positive events [6]

COc1ccc(CNC(=O)N[C@H](C(=O)O)C(C)C)cc1OC
inactive: percent of DMSO control GFP [1] 92.6% | GFP response vs DMSO [2] 119% | percent response of DMSO control [3] 111% | GFP response vs DMSO [4] 81.4% | GFP response, % of DMSO [5] 89.8% | vesicle binding response [6] 186% | inhibition [7] -9.06% | superoxide response (% of plate) [8] 112% | aptamer binding inhibition [9] -5% | response [10] -4.83% | inhibition [11] -15.3% | response [12] 1.94% | binding (% of control) [13] 98.1% | efflux inhibition (fraction of control) [14] 0.3 | inhibition [15] 3% | differentiation response [16] 7.37%
53.2%: double positive events [6]

Reference: PubChem BioAssay
